Data on 106 compounds can be found in PubChem BioAssay AID784 (The Scripps Research Institute Molecular Screening Center, 2007).

Out of some 30,000 compounds screened, about 130 (0.43%) were called active. Rule as the data show it: active = activation above about 65%; inactive = the rest. The entries come from a sample that favours actives as a whole.

This experiment deals with Lysosomal acid glucosylceramidase (Homo sapiens) (UniProt P04062). The experiment in a line: GBA activity enhancers in patient fibroblasts, primary screen, cell-based (AID 784).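 Also: 0% = vehicle wells and 100% = positive control wells.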 The note with it: L444P Gaucher fibroblasts, 4-MU-glucoside fluorescence, 3 days; at 10 µM; hits give high values.
Lysosomal acid glucosylceramidase (Homo sapiens), sequence (P04062 whole entry L483P): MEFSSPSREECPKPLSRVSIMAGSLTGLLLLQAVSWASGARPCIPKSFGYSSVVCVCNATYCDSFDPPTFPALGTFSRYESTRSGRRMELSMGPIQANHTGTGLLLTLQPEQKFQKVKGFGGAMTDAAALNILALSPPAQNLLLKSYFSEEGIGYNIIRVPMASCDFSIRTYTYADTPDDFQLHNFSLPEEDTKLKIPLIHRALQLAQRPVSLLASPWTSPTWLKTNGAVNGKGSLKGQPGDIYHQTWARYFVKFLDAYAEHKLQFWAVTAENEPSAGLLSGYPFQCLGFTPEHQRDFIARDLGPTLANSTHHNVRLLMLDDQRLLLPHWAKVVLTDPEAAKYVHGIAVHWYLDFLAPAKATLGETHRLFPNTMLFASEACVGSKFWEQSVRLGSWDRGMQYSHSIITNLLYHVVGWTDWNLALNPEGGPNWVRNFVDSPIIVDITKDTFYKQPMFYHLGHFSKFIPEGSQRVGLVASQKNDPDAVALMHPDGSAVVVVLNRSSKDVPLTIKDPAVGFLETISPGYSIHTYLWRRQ
`O=C(Cn1nnc(-c2ccccc2)n1)NCc1ccccc1`: the activation was -40% (inactive). Regarding `CCC(C)Sc1nc2c(c(=O)[nH]c(=O)n2C)n1CC(O)COc1cccc2ccccc12` (stereo unspecified), the activation was -21% (inactive). The result for `CCCn1c(SCC(=O)Nc2cccc(C(=O)OCC)c2)nnc1-c1ccoc1C` reads -19.7% (inactive).

In the case of `Cc1ccsc1CNn1cnnc1SCc1ccccc1F`, the activation was -2.23% (inactive).

As to `CCOC(=O)c1sc(/N=C/Nc2nc(C)c(C(=O)OCC)s2)nc1C`, the activation was -5.05% (inactive). Take `CC12C(=O)N(n3cnnc3)C(=O)C1C1C=CC2C1` (stereo unspecified): the activation is -8.37% (inactive).

In the case of `CC(C)C[C@H](NC(=O)NCCc1ccc(Cl)cc1)C(=O)O`, the activation is -14.7% (inactive). Take `CCn1c2c(c3ccc(OC)cc31)CCCC2=O`: the activation was -2.82% (inactive).

In the case of `COc1ccc(C(=O)Cn2nnc(-c3ccc(N4CCOCC4)cc3)n2)cc1OC`, the activation was -17.5% (inactive). With `Cc1ccc(NC(=O)CN2CCC3(O)CCCCC3C2c2ccc3c(c2)OCO3)c(C)c1` (stereo unspecified), the activation was -20.4% (inactive). Consider `COc1ccccc1Nc1ncnc2c1oc1ccccc12`, for which the activation was -53.1% (inactive). For `CC1(C)SC2c3ccccc3C(=O)N2[C@@H]1C(=O)NCc1ccco1` (stereo partly specified), the activation was -2.64% (inactive). `O=C(NCc1ccccn1)c1cc2ccccc2oc1=O`: the activation is -7.53% (inactive). Take `O=[n+]1c2c(n([O-])c3cc(Br)ccc31)CCC2`: the activation is 30.8% (inactive). The result for `COc1ccc(CCN=C2SCC(=O)N2C)cc1OC` reads -11.5% (inactive); that for `O=P(O)(CP(=O)(c1ccccc1)c1ccccc1)c1ccccc1`, -3.68% (inactive); that for `CCCCc1nc2ccccc2c(=O)n1NC(=O)c1c(O)c2cccc3c2n(c1=O)CC3`, 3.98% (inactive). The result for `CN1CCC2(CC1)NC(=O)NC2=O` reads -11.5% (inactive); that for `CCOC(=O)C(CCOc1cccc(CC)c1)C(=O)OCC`, -0.5% (inactive); that for `Cc1cc(C)cc(OCc2nnc(SCC(=O)Nc3ccccc3)o2)c1`, -21.4% (inactive).

On to `COC(=O)[C@@H](NC(=O)NCc1cccc(OC)c1)C(C)C`, for which the activation is -5.38% (inactive). Regarding `O=C(CNCCO)NC12CC3CC(CC(C3)C1)C2`, the activation is 10% (inactive). The result for `Nn1c(SCC(=O)NC(=O)NC2CCCC2)nnc1-c1ccccc1F` reads 2.97% (inactive); that for `Cn1c(=O)[nH]c(=O)c2c1nc(N1CCCCCC1)n2CC(=O)c1ccccc1`, -1.4% (inactive); that for `OC(COc1ccccc1)Cn1cc(Br)cn1` (stereo unspecified), -62.4% (inactive). On to `O=C(CN1C2CCC1CC(NC(=O)C1CC1)C2)NCc1ccccc1` (stereo unspecified), for which the activation was -20% (inactive).

Regarding `Cn1c(=O)n(C)c(=O)n(CC(=O)N2CCCCC2)c1=O`, the activation is -12.6% (inactive). In the case of `COc1ccc(NC(=O)c2c(C)oc3c2CCCC3)cc1`, the activation was 9.49% (inactive).

On to `COC(=O)N1CN(C(=O)OC)CN(C(=O)OC)C1`, for which the activation was -8.85% (inactive). With `Cc1cccc2nc(CNc3ccc(F)cc3)cn12`, the activation is -22.2% (inactive). With `CCn1cc(C(=O)NCc2ccc(OC)cc2OC)c(=O)c2ccc(C)nc21` the figure was -10.1% (inactive). As to `CC(=O)Cc1nsc(NC(=O)c2csc3c2CCCC3)n1`, the activation was -9.06% (inactive). For the compound `CCC12CN3CC(CC)(CN(C1)C31C(=O)N(C)c3ccc(C)cc31)C2=O` (stereo unspecified), the activation is -17.4% (inactive). Turning to `COc1ccccc1N1CCN(C(=O)CSc2nnc(-c3ccoc3C)o2)CC1`, the activation was 7.59% (inactive).

In the case of `CN(C(=O)c1ccno1)c1nnc(-c2cccnc2)s1`, the activation is -12.7% (inactive). Take `CC1Cc2ccccc2N1C(=O)Cn1cnc2ccccc2c1=O` (stereo unspecified): the activation is -14.5% (inactive). With `COc1ccc(CCNC(=O)c2ccco2)cc1` the figure was -11.6% (inactive); with `O=C(c1c(Cl)nc2sccn12)N1CCCc2ccccc21`, -24.6% (inactive); with `O=c1nc(N2CCOCC2)nc2n1CCO2`, 0.48% (inactive). With `Cc1cccc(N2CC(C)Cn3c2nc2c3c(=O)n(CC(=O)OCc3ccccc3)c(=O)n2C)c1` (stereo unspecified), the activation was -17.9% (inactive). Take `O=C(OCc1nnc(-c2ccccc2)o1)c1ccc2c(c1)C(=O)N(CCc1ccccc1)C2=O`: the activation is -2.93% (inactive). For `Cc1ccc(S(=O)(=O)N(C)CC(=O)N2CCc3ccccc32)cc1`, the activation was 0.44% (inactive).

In the case of `COc1ccc(Br)cc1S(=O)(=O)N1CCN=C1C`, the activation is -8.13% (inactive). On to `Cc1cccc(NC(=O)COc2ccc(Br)cc2C)n1`, for which the activation was 7.05% (inactive). Take `CCC(=O)Nc1nc(OC)cc(OC)n1`: the activation is -18.3% (inactive). `O=C(COc1ccccc1)N1CCc2ccccc2C1`: the activation is -2.86% (inactive). In the case of `O=C(COC(=O)c1ccc2c(c1)OCCO2)NCc1ccccc1`, the activation was 1.84% (inactive).

Turning to `CC(C)(C)c1nc(NCC2CCCO2)c2nnn(Cc3ccccc3)c2n1` (stereo unspecified), the activation is -23.9% (inactive).

As for `CC(C)C(C(=O)NC1CCCCC1)N(CC1CCCO1)C(=O)CNS(=O)(=O)c1ccc(F)cc1` (stereo unspecified), the activation was -1.42% (inactive). As for `NC(=NC(=O)c1ccccc1)C1=C(O)CCC1=O`, the activation was 0% (inactive). Take `Cc1cc(C)nc(SCc2nnc(SCC(=O)OC3CCCCC3)o2)n1`: the activation is -16% (inactive). As to `CCN1C(=O)C(C(=O)NC(C)c2ccccc2)C2CC1(C)Oc1ccccc12` (stereo unspecified), the activation is -6.62% (inactive). In the case of `Cc1nn(-c2ccccc2)c(C)c1C(=O)OCC(=O)NC(=O)NC1CCCCC1`, the activation was 59.8% (inactive). Consider `CC(=O)N1CCN(C(=O)c2cccc(S(=O)(=O)Nc3ccc(C)cc3)c2)CC1`, for which the activation was 5.73% (inactive). With `CC(c1ccccc1)n1c(NCCCn2ccnc2)nc2c1c(=O)[nH]c(=O)n2C` (stereo unspecified), the activation was -10.3% (inactive). As to `O=C(COc1ncnc2ccccc12)NC(=O)NCc1ccccc1`, the activation is -9.58% (inactive). The result for `COC(=O)C(CC(=O)Nc1cc(C)ccc1C)Nc1ccccc1OC` (stereo unspecified) reads 3.63% (inactive). Consider `Cc1nnc(SCC(=O)N2CCc3ccccc32)n1-c1ccccc1`, for which the activation is -18.6% (inactive). On to `CCn1c(COc2ccc(OC)cc2)nnc1SCC(=O)Nc1cc(OC)ccc1OC`, for which the activation is -5.85% (inactive). With `O=C(O)Cc1ccc(NC(=O)c2cccs2)cc1` the figure was -9.31% (inactive).

For the compound `C=C(C)c1cccc(C(C)(C)NC(=O)N2CCN(c3ncccn3)CC2)c1`, the activation is 0.53% (inactive). As to `CC(=O)Nc1cccc(NC(=O)c2c(-c3ccccc3)noc2C)c1`, the activation was -9.69% (inactive).

As for `CN1CCN(S(=O)(=O)c2ccc(NC(=O)c3ccco3)cc2)CC1`, the activation was -8.04% (inactive). As for `COC(=O)c1sccc1NC(=O)c1csc2c1CCCC2`, the activation was -10.4% (inactive). As for `COc1ccccc1N1CC(O)=C(c2nc3ccccc3s2)C1=N`, the activation was 8.76% (inactive). In the case of `CCOC(=O)c1c(C)[nH]c(C(=O)COc2ccc3c(c2)OCO3)c1C`, the activation was 6.28% (inactive). `CCCc1nnc(NC(=O)c2cc(OC)cc(OC)c2)s1`: the activation was -49.8% (inactive).

For `Fc1ccccc1CCNc1nnnn1-c1ccccc1`, the activation is -5.46% (inactive). Take `Cc1cc(C)c2nc(N3CCCC3)c(C#N)cc2c1`: the activation was 18.1% (inactive). Take `CCOC(=O)c1cc2c(n(-c3ccc(C)cc3)c1=O)CCCC2=O`: the activation was -11% (inactive). For the compound `COc1ccc(C(=O)CSc2nccc(=O)[nH]2)cc1`, the activation was -9.63% (inactive). For `CCc1c(C)nc2ncnn2c1N1CCC(C(=O)NCc2ccc3c(c2)OCO3)CC1`, the activation was 9.86% (inactive). Turning to `CCC(C)(C)NC(=O)C(c1cccn1C)N(Cc1ccc(C)cc1)C(=O)Cn1nnc2ccccc21` (stereo unspecified), the activation was -4.98% (inactive). Turning to `O=C(CN1CCN(c2nc(-c3ccccc3)cs2)CC1)NCc1ccc2c(c1)OCO2`, the activation is -22.9% (inactive). The result for `CCN(CC)S(=O)(=O)c1ccc(NC(=O)CN(c2cccc(F)c2)S(C)(=O)=O)cc1` reads 83.1% (active); that for `Cn1nc(-c2ccc(N3CCOCC3)c(NC(=O)c3ccccc3)c2)c2ccccc2c1=O`, -54.8% (inactive). On to `Cc1nc2c(c(=O)n1Cc1ccco1)c1nc3ccccc3nc1n2Cc1ccccc1`, for which the activation is -11.7% (inactive).

For the compound `Cc1nc2nc3c(cn2n1)C(=O)CC(c1ccccc1)C3` (stereo unspecified), the activation was -10.1% (inactive). Regarding `O=C(COc1ccc2c3c(c(=O)oc2c1)CCC3)NC1CCCCC1`, the activation was 9.84% (inactive). On to `c1ccc(-c2oc3ncnc(N4CCOCC4)c3c2-c2ccccc2)cc1`, for which the activation is -12.4% (inactive). As for `Cc1nc(SC(C)C)[nH]c(=O)c1Cc1ccccc1`, the activation was 1.07% (inactive). In the case of `CC(=O)c1cnc(Nc2nc(C)c3cc(C)ccc3n2)nc1C`, the activation was 13.5% (inactive).

On to `CCC1SC2=NCCN2C1(O)c1ccc(Cl)cc1` (stereo unspecified), for which the activation is -18.2% (inactive). Regarding `CN(C(=O)CSc1nnnn1-c1ccccc1)C1CCCCC1`, the activation was -16.5% (inactive). With `CC(=O)N1CCC(C(=O)Nc2nc(-c3ccccc3)ns2)CC1` the figure was -7.15% (inactive); with `CCN(CC)S(=O)(=O)c1cccc(C(=O)Nc2ccccc2)c1`, -3.99% (inactive). Take `CC(C)N(C(=O)Cn1c(SCC(=O)N2CCN(c3ccccc3)CC2)nc2ccccc21)C(C)C`: the activation is -5.29% (inactive). With `C=CCn1cnc2scc(-c3ccccc3)c2c1=O` the figure was -7.71% (inactive); with `CCOC(=O)C1(c2ccccc2)NC(c2ccc(N(C)C)cc2)C2C(=O)N(C)C(=O)C21` (stereo unspecified), -22.4% (inactive). With `O=C(Nc1ccc(S(=O)(=O)N2CCCC2)cc1Cl)C1=COCCO1`, the activation is 22.5% (inactive). Take `COc1ccc2nc(N3CCCC(O)C3)c(C#N)cc2c1` (stereo unspecified): the activation is -3.51% (inactive). With `CCOC(=O)C1(Cc2ccc(O)cc2)NC(c2ccccc2F)C2C(=O)N(C)C(=O)C21` (stereo unspecified), the activation was 102% (active).

In the case of `Cc1ccsc1C(=O)OCC(=O)c1cc2ccccc2o1`, the activation is 6.97% (inactive). For `COC(=O)c1sc(NC(=O)c2csc3c2CCCC3)nc1C`, the activation is 67.1% (active). `CCc1nc(N2CCN(c3nc(C)cc(C)n3)CC2)c2oc3ccccc3c2n1`: the activation is -1.58% (inactive). For the compound `CC1(c2ccccc2Cl)NC(=O)N(CC(=O)NC(=O)NCc2ccco2)C1=O` (stereo unspecified), the activation is -9.6% (inactive).

In the case of `CCOc1cc(CO)ccc1OCC(=O)N1CCCCC1`, the activation was 38.3% (inactive).

For `O=CN1CCN(C2CC(=O)N(c3ccc4c(c3)OCO4)C2=O)CC1` (stereo unspecified), the activation was -20.8% (inactive). The result for `O=C(CSc1nnc(-c2cccs2)n1-c1ccccc1)N1CCN(C(=O)c2ccco2)CC1` reads -13.7% (inactive). The result for `O=C(CN(CC1CCCO1)C(=O)CNS(=O)(=O)c1ccccc1)NCc1ccccc1` (stereo unspecified) reads -28.7% (inactive). In the case of `CCc1c(C)nc(N)n2c(SCC(=O)N3CCN(c4ccccc4)CC3)nnc12`, the activation is -9.46% (inactive). Take `Cc1nc2cc(-c3ccc(F)cc3)nn2c(N2CCOCC2)c1C`: the activation was 4.6% (inactive). As for `CCC(c1nnnn1Cc1ccccc1)N(Cc1cc2cc(OC)ccc2[nH]c1=O)CC1CCCO1` (stereo unspecified), the activation is -25.6% (inactive). Consider `COc1ccc(CC(=O)Nc2ccc3c(c2)CCC3)cc1S(=O)(=O)N1CCOCC1`, for which the activation was 32.8% (inactive). With `Cc1ccc(OCCCC(=O)N2CCOCC2)c(C)c1`, the activation was 9.81% (inactive). Turning to `CCS(=O)(=O)N1CCN(C(=O)c2cccs2)CC1`, the activation is -24.4% (inactive).
